NPR2 activator: human GC-B receptor activators, primary screen, HEK293 GC-B cells, cGMP TR-FRET, EC30 CNP; activation, % at 10 µM; 0% at EC30 CNP, 100% saturating CNP; 370,000 tested, 0.11% active; Atrial natriuretic peptide receptor 2 (Homo sapiens), P20594; AID 1920062, 2024;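 active means activation at 10 µM reaching about 35% in either raw or pattern-adjusted values, limit read from the data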
HIF act: HIF pathway transcriptional activators, primary screen, cell-based, U2OS HRE-luciferase, luminescence. U2OS HRE-luciferase reporter; normalized: DMSO 0%, desferrioxamine 100%. activation, % at 7.5 µM (by protocol). 300,000 tested, 0.32% active. AID 1910, 2009;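 active means mean activation of at least 10% of the iron chelator positive control signal, with at least half of replicates also reaching 10%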
GC-A act: GC-A stimulated cGMP production enhancers – HEK293 GC-A cells, cGMP TR-FRET, EC30 ANP, primary screen | Atrial natriuretic peptide receptor 1 (Homo sapiens), P16066 | 0% at EC30 ANP, 100% saturating ANP | activation, % at 10 µM | 370,000 tested, 0.14% active | AID 1671463, 2021; in the data active means activation above about 40%
proKLK7 act: proKLK7 zymogen activators, primary screen, biochemical, fluorescence intensity | Kallikrein-7 (Homo sapiens), P49862 | purified proKLK7, EDANS-DABCYL substrate fluorescence; 100% is mature enzyme control, 0% vehicle | activation, % at 7 µM | 370,000 tested, 0.9% active | AID 652039, 2013;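 active means activation above the mean of all tested compounds plus 3 SD, computed per campaign excluding outliers beyond control limits, cut at about 13% in these data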
Target sequence (P49862 whole entry, looked up): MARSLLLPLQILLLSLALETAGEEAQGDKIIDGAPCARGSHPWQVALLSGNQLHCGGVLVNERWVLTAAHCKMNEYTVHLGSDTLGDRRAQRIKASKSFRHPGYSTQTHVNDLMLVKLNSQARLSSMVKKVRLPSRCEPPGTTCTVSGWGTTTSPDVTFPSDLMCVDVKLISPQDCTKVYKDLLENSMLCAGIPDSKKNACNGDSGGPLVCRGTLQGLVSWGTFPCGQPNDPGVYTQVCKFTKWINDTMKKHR
proKLK7 act conf: proKLK7 zymogen activators, confirmation, biochemical, fluorescence intensity, triplicate; shares compounds with proKLK7 act; purified proKLK7, EDANS-DABCYL substrate fluorescence; scaled: vehicle 0, mature enzyme 100; activation, % at 7 µM; 3,200 tested, 68% active; AID 686949, 2013;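 active means activation, as change over the incubation, above the mean of all tested compounds plus 3 SD, cut at about 13% in these data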
EDANS-DABCYL int: EDANS-DABCYL substrate optical interference, artefact control for kallikrein-7 zymogen activator project, biochemical, fluorescence intensity, high throughput; shares compounds with proKLK7 act; no enzyme, 4 h; solvent 0%, active enzyme control 100%; activation, % at 7 µM; 3,200 tested, 80% active; AID 686952, 2013;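 active means activation above the all-compound mean plus 3 SD, ignoring values outside control-based bounds, cut at about 4.8% in these data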;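 further: value is the 4 h activation minus the activation read at time zero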
K7 EDANS ctr: EDANS fluorescence interference in dose response, no enzyme. shares compounds with proKLK7 act. EDANS-DABCYL peptide fluorescence interference. EC50, µM. 250 tested, 20% active. AID 720493;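 active means compounds that raise the fluorescence signal in this interference counterscreen, with EC50 at or below 10 µM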;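 further: intact quenched peptide substrate alone read at 355 nm excitation and 520 nm emission; signal is fluorescence gain from T0 to T4 after four hours at room temperature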
* = called active by the depositor; . = not tested or not shown. The list is not random: actives were taken first. Their share in the collection is about 1.3%.

SMILES	NPR2 activator	HIF act	GC-A act	proKLK7 act	proKLK7 act conf	EDANS-DABCYL int	others
COc1ccc2ccccc2c1/C=N/NC(=S)Nc1cc(S(=O)(=O)N2CCOCC2)ccc1N1CCOCC1	18	1	16	-2	.	.
CC(C)(C)CC(=O)Nc1ccc(-c2cn3cccnc3n2)cc1	-1	3	-3	74*	66*	65*
CCC(NC(=O)Cc1c(C)c2c(cc(C)c3c(C)c(C)oc32)oc1=O)C(=O)O (stereo not given)	1	-1	2	23*	16*	1	K7 EDANS ctr=>70
COCCn1c(-c2ccco2)nc2nc3ccccc3nc21	13	0	2	43*	62*	82*
COc1cc2c(OC)cccc2cc1C(=O)O	-1	-1	2	18*	11	8.5*
CC(C)=CCn1c2ccc(NC(=O)Nc3ccc(N(C)C)cc3)cc2c(=O)n1C	0	.	3	14*	5	6.5*
COc1ccc(/C=C2\CCc3c2nc2ccccc2c3C(=O)O)cc1OC	-4	2	-7	16*	55*	65*
CN1C(=O)c2ccccc2N(C)C1c1ccc(F)cc1 (stereo not given)	1	-1	-4	19*	27*	14*	K7 EDANS ctr=>69
CN1CCC(N[C@@H](Cc2ccccc2)C(=O)NCCCc2ccccc2)(C(=O)NCCc2c[nH]c3ccccc23)CC1	-12	.	-5	.	.	.
Cc1ccc(C)c(NC(=O)c2cc(-c3ccc(Cl)cc3)nc3ccccc23)c1	-7	.	-8	0	.	.
CCc1cc(=O)oc2c(CN3CCN(C)CC3)c(O)c(Cl)cc12	4	1	2	69*	62*	70*
COCCNC(=O)c1cc2cc3ccc(OC)cc3nc2o1	-4	1	2	35*	67*	78*
Cc1cc(C)cc(C(=O)Nc2ccc3[nH]c(=O)[nH]c3c2)c1	-8	0	2	0	.	.
CN1C(=O)c2ccccc2NC(=O)[C@]12O[C@@H]2c1cccc(O)c1	-2	0	3	-1	.	.
COc1ccccc1-c1coc2c(CN3CCCCC3C)c(O)ccc2c1=O (stereo not given)	-2	0	3	53*	66*	64*
CCCN(CCC)CCNC(=O)CCC(=O)Nc1ccc2nc(N3CCN(C)CC3)cc(C)c2c1	0	0	1	25*	120*	121*
CCN1C(=O)c2cccc3c(S(=O)(=O)NCc4ccco4)ccc1c23	0	0	7	3	.	.
CCN1c2ccccc2-c2nc3ccccc3n2C1c1cccnc1 (stereo not given)	5	0	-4	10	.	.
OC1CNc2c(ccc3ccccc23)C1 (stereo not given)	-4	.	-8	14*	1	-6
Cn1c(C(=O)N2COCC2(C)C)cc2c(=O)n3ccccc3nc21	13	3	15	48*	74*	70*
CSc1ccc(/C=C/C(=O)OCC(=O)NC2CCS(=O)(=O)C2)cc1 (stereo not given)	-5	.	0	23*	20*	16*	K7 EDANS ctr=>69
CN(C(=O)CN1C(=O)c2cccc(N)c2C1=O)C1CCCCC1	7	.	10	109*	74*	76*
Cc1ccc(S(=O)(=O)CCC(=O)NCc2ccc(Cl)cc2)cc1	2	0	3	0	.	.
COc1ccc2c(c1)Sc1ccc(Cl)cc1N2	-20	.	-17	.	.	.
CC(C)C[C@@H]1COc2cccc(N3CCSCC3)c2S(=O)(=O)N1C	-1	.	1	0	.	.
SMILES	NPR2 activator	HIF act	GC-A act	proKLK7 act	proKLK7 act conf	EDANS-DABCYL int	others
Cc1oc2c(CN3CCCC(C)C3)c(O)ccc2c(=O)c1-c1ccccc1 (stereo not given)	5	0	-3	33*	23*	23*
c1cc(-c2cnc3cccnn23)c2cccnc2c1	0	.	5	18*	18*	22*
Cc1cc(C(=O)COc2ccc3ccc(=O)oc3c2)c(C)n1C	2	0	-2	138*	79*	85*
Cc1cccc(Nc2ncnc(N)c2[N+](=O)[O-])n1	-1	0	2	0	.	.
CC(C)C[C@H](NC1(C(=O)NCCc2c[nH]c3ccccc23)CCN(C)CC1)C(=O)NCCCc1ccccc1	-4	.	-1	.	.	.
COc1ccc(NC(=O)NNC(=O)CCc2ccc(O)c(O)c2)cc1OC	6	0	2	24*	27*	24*
CCCCCCCCn1c2c(c(=N)c3ccccc31)CCC2	2	-1	-4	1	.	.
Cc1cc2nc(/C=C/c3nc4cc(C)c(C)cc4[nH]3)[nH]c2cc1C	2	-5	-1	-2	.	.
CCCCOCCCNC(=O)C[C@H]1C[C@@]2(C(=O)OC)C(=C[C@H](C(C)C)O[C@@H]2C2CC2)N(CCC2=CCCCC2)C1=O	-4	.	-4	1	.	.
COC(=O)C1=NN(c2ccccc2OC)C2C(=O)N(c3ccccc3OC)C(=O)C12 (stereo not given)	-9	0	-3	15*	8	11*
Cn1c(=NC(=O)c2ccc(S(=O)(=O)N3CCCc4ccccc43)cc2)sc2cc(S(C)(=O)=O)ccc21	-1	0	6	0	.	.
CCCCCCCCN1C(=O)[C@@H](CC(=O)NCC23CC4CC(CC(C4)C2)C3)C[C@@]2(C(=O)OC)C1=C[C@H](COCc1ccccc1)O[C@@H]2C	11	.	1	1	.	.
Cc1ccc2nc(-c3ccc(NC(=O)CSc4nnc(-c5ccccc5)n4Cc4ccco4)cc3)sc2c1	4	.	3	128*	297*	333*
CC(=O)N1CCN(C(=O)CSc2nc3cccnc3n2C)CC1	-3	.	0	1	.	.
CCCCNc1c(-c2ccc(SC(C)CC)c(OC)c2)nc2ccc(C)cn12 (stereo not given)	-4	-1	23	-75	.	.
COCCN(CCOC)Cc1c(O)ccc2c1O/C(=C\c1ccco1)C2=O	-3	-5	5	19*	23*	27*
Cc1cc(C)n2cc(CSCc3ccccc3)nc2n1	1	0	1	14*	25*	21*	K7 EDANS ctr=>70
Cc1coc2c(C)c3oc(=O)c(CCC(=O)N[C@H](C(=O)O)C(C)C)c(C)c3cc12	-2	.	3	16*	8	10*
O=C(Oc1ccc2ccc(=O)oc2c1)c1ccc([N+](=O)[O-])cc1	-2	0	1	45*	593*	573*
COC(=O)[C@]12C[C@H](CC(=O)N3CCN(C(=O)c4ccco4)CC3)C(=O)N(Cc3ccc(Cl)cc3Cl)C1=C[C@H](C(C)(C)C)O[C@@H]2C	-11	.	-5	0	.	.

Assay outcomes: PubChem, several laboratories
